From PubChem BioAssay (NCI)
Compounds without any hit were thinned out: in the full panel of roughly 79,000, 15% have a hit. Values without a mark were called inactive. Calls of active or inactive are those of the source. Rule as the data show it: active = growth inhibition above about 70%; inactive = the rest.

Experiments:
[1] = NCI Yeast Anticancer Drug Screen. Data for the rad52 strain (AID 147);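 also: 0% = growth of vehicle-treated control cultures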; details: S. cerevisiae rad52 mutant growth inhibition, hits give high values
Summary of the method: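 DNA repair-defective yeast; compound exposure; growth scored against vehicle controls.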

[2] = NCI Yeast Anticancer Drug Screen. Data for the wt1 strain (AID 149);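 also: 0% = growth of vehicle-treated wt1 cultures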; details: S. cerevisiae wt1 strain (SPY 50644) growth inhibition, hits give high values
Summary of the method: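 wt1 yeast, compound-treated; % growth inhibition vs vehicle control.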

[3] = NCI Yeast Anticancer Drug Screen. Data for the rad50EPP+ strain (AID 151);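 also: 0% = growth of vehicle-treated control cultures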; details: S. cerevisiae rad50 mutant strain, hits give high values
Summary of the method: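 rad50EPP+ yeast treated with test compounds. Readout: growth vs vehicle control.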

[4] = NCI Yeast Anticancer Drug Screen. Data for the mgt1 strain (AID 153); details: S. cerevisiae mgt1 mutant growth inhibition, hits give high values
Summary of the method: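 Growth inhibition relative to vehicle controls was scored for the mgt1 yeast strain after compound exposure.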

[5] = NCI Yeast Anticancer Drug Screen. Data for the rad50 strain (AID 155);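 also: 0% = growth of vehicle-only cultures of the same strain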; details: S. cerevisiae rad50 strain growth inhibition, hits give high values
Summary of the method: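 Genetically altered yeast (DNA repair pathway); compound treatment; growth inhibition vs vehicle ctrl.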

[6] = NCI Yeast Anticancer Drug Screen. Data for the mec2-1 strain (AID 157); details: S. cerevisiae mec2-1 strain, hits give high values
Summary of the method: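 Growth inhibition is read against vehicle-treated controls after compound exposure of the mec2-1 yeast strain, which is defective in DNA damage repair or cell cycle control.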

[7] = NCI Yeast Anticancer Drug Screen. Data for the rad14 strain (AID 159);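 also: 0% = growth of vehicle-treated control cultures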; details: S. cerevisiae rad14 strain growth inhibition, hits give high values
Summary of the method: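 Test compounds were applied to a repair-deficient yeast strain. Its growth was then compared with that of cultures given vehicle alone, and inhibition was expressed relative to those controls.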

[8] = NCI Yeast Anticancer Drug Screen. Data for the sgs1 mgt1 strain (AID 161);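 also: 0% = growth of cultures given vehicle only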; details: S. cerevisiae sgs1 mgt1 strain, hits give high values
Summary of the method: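 This yeast growth screen uses a strain with defined DNA-repair lesions; compound-treated growth is compared with vehicle-treated growth.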

[9] = NCI Yeast Anticancer Drug Screen. Data for the CLN2oe strain (AID 163);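 also: 0% = growth of vehicle-only control cultures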; details: S. cerevisiae CLN2oe strain, hits give high values
Summary of the method: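 Compound-treated yeast; growth vs vehicle ctrl = % inhibition. Genetically altered strain (cell-cycle control).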

[10] = NCI Yeast Anticancer Drug Screen. Data for the cln2 rad14 strain (AID 165);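 also: 0% = growth equal to vehicle treated cultures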; details: S. cerevisiae cln2 rad14 strain, hits give high values
Summary of the method: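 Growth inhibition, relative to vehicle-treated controls, is the read-out. The test organism is a yeast strain with defined genetic alterations, cln2 rad14.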

[11] = NCI Yeast Anticancer Drug Screen. Data for the bub3 strain (AID 167); details: S. cerevisiae bub3 mutant strain, hits give high values
Summary of the method: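 Yeast carrying a defined mutation is treated with each compound, and growth is compared with that of vehicle-exposed cells to give inhibition.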

[12] = NCI Yeast Anticancer Drug Screen. Data for the wt2 strain (AID 169);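 also: 0% = growth of vehicle-treated yeast cultures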; details: S. cerevisiae wt2 strain growth inhibition, hits give high values
Summary of the method: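 Compound exposure of yeast; growth compared with vehicle controls; inhibition reported.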

[13] = NCI Yeast Anticancer Drug Screen. Data for the mlh1 strain (AID 171);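 also: 0% = growth of vehicle-treated control cultures of the same strain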; details: S. cerevisiae mlh1 strain growth inhibition, hits give high values
Summary of the method: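 Compounds are applied to a genetically altered yeast strain, and its growth is compared with that of vehicle-treated cultures to give percent inhibition.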

[14] = NCI Yeast Anticancer Drug Screen. Data for the sgs1 strain (AID 173);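 also: 0% = growth of vehicle-only control cultures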; details: S. cerevisiae sgs1 mutant, hits give high values
Summary of the method: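 Compounds applied to genetically altered yeast; growth compared with vehicle-treated cultures to give % inhibition.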

[15] = NCI Yeast Anticancer Drug Screen. Data for the mlh1 rad18 strain (AID 175); details: S. cerevisiae mlh1 rad18 strain growth inhibition, hits give high values
Summary of the method: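 Cells of a genetically altered yeast strain, deficient in DNA damage repair, were treated with compound. Their growth was then compared with that of vehicle-treated cultures to give inhibition.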

[16] = NCI Yeast Anticancer Drug Screen. Data for the rad18 strain (AID 177); details: S. cerevisiae rad18 mutant growth inhibition, hits give high values
Summary of the method: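 Compounds are applied to a repair-deficient yeast strain, and growth is compared with that of vehicle-treated cultures to give percent inhibition.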

[17] = at 5.0 µM (retest, dose inferred, filed as 0.5)
[18] = at 50.0 µM (retest, dose inferred, filed as 5.0)

**Q.** What does the source list for O=C(O)c1cc2ccccc2c2c1C(=O)c1ccccc1-2?
**A.** growth inhibition ([1]; at 1.2 µM): -3%; growth inhibition ([1]; at 3.7 µM): 21%; growth inhibition ([1]; at 11.0 µM): 74% (active); growth inhibition ([1]; at 33.0 µM): 96% (active); growth inhibition ([1]; at 100.0 µM): 94% (active); growth inhibition ([2]; at 1.2 µM): -4%; growth inhibition ([2]; at 3.7 µM): 16%; growth inhibition ([2]; at 11.0 µM): 47%; growth inhibition ([2]; at 33.0 µM): 94% (active); growth inhibition ([2]; at 100.0 µM): 94% (active); growth inhibition ([3]; at 1.2 µM): -23%; growth inhibition ([3]; at 3.7 µM): -36%; growth inhibition ([3]; at 11.0 µM): 10%; growth inhibition ([3]; at 33.0 µM): 47%; growth inhibition ([3]; at 100.0 µM): 67%; growth inhibition ([4]; at 1.2 µM): 11%; growth inhibition ([4]; at 3.7 µM): 20%; growth inhibition ([4]; at 11.0 µM): 43%; growth inhibition ([4]; at 33.0 µM): 95% (active); growth inhibition ([4]; at 100.0 µM): 95% (active); growth inhibition ([5]; at 1.2 µM): 4%; growth inhibition ([5]; at 3.7 µM): 19%; growth inhibition [5, 17]: 8%; growth inhibition ([5]; at 11.0 µM): 77% (active); growth inhibition ([5]; at 33.0 µM): 95% (active); growth inhibition [5, 18]: 94% (active); growth inhibition ([5]; at 50.0 µM): 88.2% (active); growth inhibition ([5]; at 100.0 µM): 93% (active); growth inhibition ([6]; at 1.2 µM): -9%; growth inhibition ([6]; at 3.7 µM): 9%; growth inhibition [6, 17]: 25%; growth inhibition ([6]; at 11.0 µM): 29%; growth inhibition ([6]; at 33.0 µM): 95% (active); growth inhibition [6, 18]: 96% (active); growth inhibition ([6]; at 50.0 µM): 91.5% (active); growth inhibition ([6]; at 100.0 µM): 92% (active); growth inhibition ([7]; at 1.2 µM): 8%; growth inhibition ([7]; at 3.7 µM): 21%; growth inhibition ([7]; at 11.0 µM): 43%; growth inhibition ([7]; at 33.0 µM): 94% (active); growth inhibition ([7]; at 100.0 µM): 95% (active); growth inhibition [8, 17]: 0%; growth inhibition [8, 18]: 94% (active); growth inhibition ([8]; at 50.0 µM): 92.6% (active); growth inhibition ([9]; at 1.2 µM): 13%; growth inhibition ([9]; at 3.7 µM): 28%; growth inhibition ([9]; at 11.0 µM): 64%; growth inhibition ([9]; at 33.0 µM): 96% (active); growth inhibition ([9]; at 100.0 µM): 95% (active); growth inhibition [10, 17]: 45%; growth inhibition [10, 18]: 97% (active); growth inhibition ([10]; at 50.0 µM): 88.8% (active); growth inhibition ([11]; at 1.2 µM): -1%; growth inhibition ([11]; at 3.7 µM): 7%; growth inhibition [11, 17]: 14%; growth inhibition ([11]; at 11.0 µM): 56%; growth inhibition ([11]; at 33.0 µM): 95% (active); growth inhibition [11, 18]: 96% (active); growth inhibition ([11]; at 50.0 µM): 90.8% (active); growth inhibition ([11]; at 100.0 µM): 94% (active); growth inhibition ([12]; at 1.2 µM): -1%; growth inhibition ([12]; at 3.7 µM): 11%; growth inhibition ([12]; at 11.0 µM): 49%; growth inhibition ([12]; at 33.0 µM): 96% (active); growth inhibition ([12]; at 100.0 µM): 95% (active); growth inhibition ([13]; at 1.2 µM): 9%; growth inhibition ([13]; at 3.7 µM): 14%; growth inhibition ([13]; at 11.0 µM): 59%; growth inhibition ([13]; at 33.0 µM): 95% (active); growth inhibition ([13]; at 100.0 µM): 95% (active); growth inhibition ([14]; at 1.2 µM): 18%; growth inhibition ([14]; at 3.7 µM): 28%; growth inhibition ([14]; at 11.0 µM): 69%; growth inhibition ([14]; at 33.0 µM): 95% (active); growth inhibition ([14]; at 100.0 µM): 96% (active); growth inhibition [15, 17]: 22%; growth inhibition [15, 18]: 97% (active); growth inhibition ([15]; at 50.0 µM): 90% (active); growth inhibition ([16]; at 1.2 µM): 5%; growth inhibition ([16]; at 3.7 µM): 12%; growth inhibition ([16]; at 11.0 µM): 43%; growth inhibition ([16]; at 33.0 µM): 95% (active); growth inhibition ([16]; at 100.0 µM): 94% (active)

**Q.** What does the source list for Cc1ccccc1N=C(NO)c1ccccc1?
**A.** growth inhibition ([1]; at 1.2 µM): 10%; growth inhibition ([1]; at 3.7 µM): 9%; growth inhibition ([1]; at 11.0 µM): 22%; growth inhibition ([1]; at 33.0 µM): 60%; growth inhibition ([1]; at 100.0 µM): 97% (active); growth inhibition ([2]; at 1.2 µM): 0%; growth inhibition ([2]; at 3.7 µM): -4%; growth inhibition ([2]; at 11.0 µM): -6%; growth inhibition ([2]; at 33.0 µM): 9%; growth inhibition ([2]; at 100.0 µM): 93% (active); growth inhibition ([3]; at 1.2 µM): 1%; growth inhibition ([3]; at 3.7 µM): 6%; growth inhibition ([3]; at 11.0 µM): 15%; growth inhibition ([3]; at 33.0 µM): 42%; growth inhibition ([3]; at 100.0 µM): 67%; growth inhibition ([4]; at 1.2 µM): 0%; growth inhibition ([4]; at 3.7 µM): -4%; growth inhibition ([4]; at 11.0 µM): -4%; growth inhibition ([4]; at 33.0 µM): 30%; growth inhibition ([4]; at 100.0 µM): 95% (active); growth inhibition ([5]; at 1.2 µM): 8%; growth inhibition ([5]; at 3.7 µM): 15%; growth inhibition [5, 17]: -141%; growth inhibition ([5]; at 11.0 µM): 31%; growth inhibition ([5]; at 33.0 µM): 59%; growth inhibition [5, 18]: 33%; growth inhibition ([5]; at 50.0 µM): 90.6% (active); growth inhibition ([5]; at 100.0 µM): 97% (active); growth inhibition ([6]; at 1.2 µM): 1%; growth inhibition ([6]; at 3.7 µM): 0%; growth inhibition [6, 17]: -44%; growth inhibition ([6]; at 11.0 µM): -5%; growth inhibition ([6]; at 33.0 µM): 49%; growth inhibition [6, 18]: 14%; growth inhibition ([6]; at 50.0 µM): 82.8% (active); growth inhibition ([6]; at 100.0 µM): 97% (active); growth inhibition ([7]; at 1.2 µM): 0%; growth inhibition ([7]; at 3.7 µM): -4%; growth inhibition ([7]; at 11.0 µM): 6%; growth inhibition ([7]; at 33.0 µM): 29%; growth inhibition ([7]; at 100.0 µM): 96% (active); growth inhibition [8, 17]: -61%; growth inhibition [8, 18]: 49%; growth inhibition ([8]; at 50.0 µM): 80% (active); growth inhibition ([9]; at 1.2 µM): -3%; growth inhibition ([9]; at 3.7 µM): -5%; growth inhibition ([9]; at 11.0 µM): -2%; growth inhibition ([9]; at 33.0 µM): 20%; growth inhibition ([9]; at 100.0 µM): 95% (active); growth inhibition [10, 17]: -56%; growth inhibition [10, 18]: 20%; growth inhibition ([10]; at 50.0 µM): 74.2% (active); growth inhibition ([11]; at 1.2 µM): 3%; growth inhibition ([11]; at 3.7 µM): -1%; growth inhibition [11, 17]: -67%; growth inhibition ([11]; at 11.0 µM): -5%; growth inhibition ([11]; at 33.0 µM): 5%; growth inhibition [11, 18]: 37%; growth inhibition ([11]; at 50.0 µM): 76.8% (active); growth inhibition ([11]; at 100.0 µM): 94% (active); growth inhibition ([12]; at 1.2 µM): -3%; growth inhibition ([12]; at 3.7 µM): -3%; growth inhibition ([12]; at 11.0 µM): -4%; growth inhibition ([12]; at 33.0 µM): 20%; growth inhibition ([12]; at 100.0 µM): 94% (active); growth inhibition ([13]; at 1.2 µM): 1%; growth inhibition ([13]; at 3.7 µM): 2%; growth inhibition ([13]; at 11.0 µM): 2%; growth inhibition ([13]; at 33.0 µM): 31%; growth inhibition ([13]; at 100.0 µM): 95% (active); growth inhibition ([14]; at 1.2 µM): 1%; growth inhibition ([14]; at 3.7 µM): 6%; growth inhibition ([14]; at 11.0 µM): 15%; growth inhibition ([14]; at 33.0 µM): 62%; growth inhibition ([14]; at 100.0 µM): 98% (active); growth inhibition [15, 17]: -122%; growth inhibition [15, 18]: 29%; growth inhibition ([15]; at 50.0 µM): 92.9% (active); growth inhibition ([16]; at 1.2 µM): 1%; growth inhibition ([16]; at 3.7 µM): 2%; growth inhibition ([16]; at 11.0 µM): 11%; growth inhibition ([16]; at 33.0 µM): 35%; growth inhibition ([16]; at 100.0 µM): 96% (active)
